This is part of a sample that, as a whole, favours compounds with a hit. Of some 79,000 tested, about 15% had one in any assay. Rule as the data show it: active = growth inhibition above about 70%; inactive = the rest.
Key:
[1] = NCI Yeast Anticancer Drug Screen. Data for the rad50 strain (AID 155);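 also: 0% = growth of vehicle-only cultures of the same strain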; settings: S. cerevisiae rad50 strain growth inhibition, hits give high values; at 50.0 µM unless noted
How it was run: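 Yeast carrying a defined DNA repair defect were exposed to test compounds, and growth was compared with vehicle-treated controls to give percent inhibition.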

[2] = NCI Yeast Anticancer Drug Screen. Data for the mec2-1 strain (AID 157); settings: S. cerevisiae mec2-1 strain, hits give high values; at 50.0 µM unless noted
How it was run: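 Using mec2-1 yeast: add compound, measure growth, express inhibition versus vehicle-treated cultures.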

[3] = NCI Yeast Anticancer Drug Screen. Data for the sgs1 mgt1 strain (AID 161);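 also: 0% = growth of cultures given vehicle only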; settings: S. cerevisiae sgs1 mgt1 strain, hits give high values; at 50.0 µM unless noted
How it was run: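 Yeast cells carrying a defined DNA-repair defect were exposed to test compounds. Growth inhibition was measured relative to vehicle-treated controls.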

[4] = NCI Yeast Anticancer Drug Screen. Data for the cln2 rad14 strain (AID 165);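 also: 0% = growth equal to vehicle treated cultures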; settings: S. cerevisiae cln2 rad14 strain, hits give high values; at 50.0 µM unless noted
How it was run: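 Yeast strain cln2 rad14, bearing defects in cell cycle control and DNA repair, serves as the test system; values reflect growth inhibition compared with vehicle.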

[5] = NCI Yeast Anticancer Drug Screen. Data for the bub3 strain (AID 167); settings: S. cerevisiae bub3 mutant strain, hits give high values; at 50.0 µM unless noted
How it was run: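 Compounds were applied to a genetically altered yeast strain carrying a cell-cycle control defect. Growth inhibition was scored against vehicle-treated controls.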

[6] = NCI Yeast Anticancer Drug Screen. Data for the mlh1 rad18 strain (AID 175); settings: S. cerevisiae mlh1 rad18 strain growth inhibition, hits give high values; at 50.0 µM unless noted
How it was run: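 Steps: expose repair-defective yeast to compound; measure growth; express inhibition against vehicle-treated controls.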

Measured: growth inhibition

CC(=O)C1=CCCCC1
inactive: [1] 6.1% | [2] -2.8% | [3] -3.3% | [4] 11.7% | [5] 14.7% | [6] -7.8%

CC1OC(Cl)CC(NC(=O)C(F)(F)F)C1OC(=O)C(F)(F)F (centres undefined)
inactive: [1] -0.55% | [2] -1.7% | [3] -5.55% | [4] -17.8% | [5] 14.2% | [6] 13.9%

CCOc1ccc(C(=O)C[N+]2(CCc3ccccc3)CCOCC2)cc1
inactive: [1] -12.9% | [2] 6.3% | [3] 11.6% | [4] 6.2% | [5] -0.7% | [6] 41%

Cc1nn(C(C)C(=O)N(C)C)c(Br)c1Br (centres undefined)
inactive: [1] 2.05% | [2] 4.7% | [3] 0.75% | [4] -30.4% | [5] -25.7% | [6] 3.15%

O=c1[nH]nc(-c2ccccc2)nc1/C(=N\Nc1ccccc1)c1ccccc1
inactive: [1] 15.5% | [2] -12.3% | [3] 1.05% | [4] 0.85% | [5] 12.5% | [6] 14.7%

CCOc1nc(=O)n(C2OC(CO)C(O)C2O)s1 (centres undefined)
inactive: [1] 26.4% | [2] -1.35% | [3] -3.7% | [4] -34.1% | [5] -5.65% | [6] 2.5%

CCOC(=O)CNC(=O)C(CCC(=O)N(C)O)NC(=O)CCC(N)C(=O)O (centres undefined)
inactive: [1] -20.1% | [2] -5.5% | [3] -0.8% | [4] -0.05% | [5] 4.25% | [6] -35.5%

COC1C(O)C(n2ncc3c(SC)nc(SC)nc32)OC1C(O)CO (centres undefined)
inactive: [1] 16.3% | [2] -3.95% | [3] -16.2% | [4] 8.95% | [5] -4% | [6] 14.4%

CC1(C)C2CCC1(C)C(/C=N/NC(N)=O)C2 (centres undefined)
inactive: [1] 5.4% | [2] 17.8% | [3] -5.6% | [4] -46% | [5] 20.4% | [6] 12.8%

Source: PubChem BioAssay (NCI)
